Counter-ions that a name gives are not always drawn. ± gives the standard deviation of the averaged measurements.
What was measured:
Assay in all cases: growth (OD600 after 10 h); higher = more growth (less inhibition)
[1] = test system: E. coli TESEC Alr+ wild-type control; details: compound 0.1 mM; raw OD600 reference: median of DMSO wells 0.241, cell-free background 0.041
Protocol: (§1)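 TESEC Mtb Alr E. coli, or the Alr+ wild-type control, in 384-well plates with Prestwick library compounds at 0.1 mM and 1% DMSO, across arabinose induction levels of 1E3 to 1E7 nM. Growth is read as OD600 after 10 h at 37 °C in triplicate biological replicates.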

[2] = test system: E. coli TESEC Mtb Alr; details: compound 0.1 mM
Protocol: as §1

[3] = test system: E. coli TESEC Mtb Asd; details: compound 0.1 mM
Protocol: (§2)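 TESEC E. coli strains in which the native enzyme is deleted and replaced by arabinose-inducible Mtb Asd, DapB, CysH or TrpD, each grown in its selective medium. Strains were screened against the Prestwick library at 0.1 mM and 1% DMSO in 384-well format at low and high arabinose induction. Growth is read as OD600 after 10 h in triplicate.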

[4] = test system: E. coli TESEC Mtb DapB; details: compound 0.1 mM
Protocol: as §2

[5] = test system: E. coli TESEC Alr+ wild-type control; details: compound 0.1 mM; raw OD600 reference: median of DMSO wells 0.49, cell-free background 0.052
Protocol: (§3)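 TESEC Mtb Alr E. coli (ΔaraC ΔtolC ΔentC Δalr ΔdadX, arabinose-inducible Mtb Alr) or the Alr+ wild-type control strain, grown in defined M9-fructose medium without D-alanine in 96-well plates with Prestwick library compounds at 0.1 mM and 1% DMSO. Low Alr induction is 0.1 µM arabinose and high induction is 10 mM arabinose.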

[6] = test system: E. coli TESEC Mtb Alr; details: compound 0.1 mM; remark: listed apart in the source
Protocol: as §3

[7] = arabinose 1000 nM, raw OD600 reference: median of DMSO wells 0.294, cell-free background 0.041
[8] = arabinose 10000 nM, raw OD600 reference: median of DMSO wells 0.264, cell-free background 0.041
[9] = arabinose 100000 nM, raw OD600 reference: median of DMSO wells 0.201, cell-free background 0.041
[10] = arabinose 1000000 nM, raw OD600 reference: median of DMSO wells 0.193, cell-free background 0.041
[11] = arabinose 10000000 nM, raw OD600 reference: median of DMSO wells 0.146, cell-free background 0.041
[12] = arabinose induction (level): High, raw OD600 reference: median of DMSO wells 0.331, cell-free background 0.041
[13] = arabinose induction (level): Low, raw OD600 reference: median of DMSO wells 0.417, cell-free background 0.041
[14] = arabinose induction (level): High, raw OD600 reference: median of DMSO wells […], cell-free background 0.041
[15] = arabinose induction (level): Low, raw OD600 reference: median of DMSO wells 0.227, cell-free background 0.041
[16] = arabinose 100 nM, raw OD600 reference: median of DMSO wells 0.413, cell-free background 0.052
[17] = arabinose 10000000 nM, raw OD600 reference: median of DMSO wells […], cell-free background 0.052

Structure (SMILES)	growth [1]	growth [2, 7]	growth [2, 8]	growth [2, 9]	growth [2, 10]	growth [2, 11]	growth [3, 12]	growth [3, 13]	growth [4, 14]	growth [4, 15]	growth [5]	growth [6, 16]	growth [6, 17]
CN(C(=O)CN(CCO)CC(=O)N(C)C(C)(C)Cc1ccccc1)C(C)(C)Cc1ccccc1 [Oxethazaine]	0.0424 ± 0.0038	0.0404 ± 0.001	0.03963 ± 0.00015	0.0411 ± 0.00087	0.03937 ± 0.00015	0.0411 ± 0.0013	0.179 ± 0.014	0.25 ± 0.037	0.187 ± 0.031	0.202 ± 0.05	0.0484 ± 0.00076	0.165 ± 0.2	0.0514 ± 0.00058
COc1cnc(NS(=O)(=O)c2ccc(N)cc2)nc1 [Sulfameter]	0.242 ± 0.0095	0.283 ± 0.0042	0.239 ± 0.011	0.218 ± 0.029	0.158 ± 0.0061	0.143 ± 0.0066	0.442 ± 0.039	0.399 ± 0.024	0.207 ± 0.027	0.243 ± 0.0072	0.516 ± 0.12	0.407 ± 0.021	0.336 ± 0.0042
C[C@@H]1[C@H](O)[C@@H](C)/C=C/C=C/C=C/C=C/C=C/C=C/C=C/[C@H](O[C@@H]2O[C@H](C)[C@@H](O)[C@H](N)[C@@H]2O)C[C@@H]2O[C@](O)(C[C@@H](O)C[C@@H](O)[C@H](O)CC[C@@H](O)C[C@@H](O)CC(=O)O[C@H]1C)C[C@H](O)[C@H]2C(=O)O [Amphotericin B]	0.316 ± 0.0027	0.33 ± 0.0067	0.27 ± 0.0035	0.345 ± 0.0081	0.182 ± 0.0098	0.261 ± 0.0027	0.416 ± 0.042	0.504 ± 0.026	0.208 ± 0.019	0.237 ± 0.046	0.532 ± 0.087	0.433 ± 0.022	0.478 ± 0.027
CCOC(=O)Nc1ccc2c(c1)N(C(=O)CCN1CCOCC1)c1ccccc1S2 [Moricizine hydrochloride]	0.157 ± 0.0017	0.202 ± 0.0069	0.222 ± 0.0081	0.196 ± 0.012	0.1097 ± 0.00081	0.14 ± 0.0063	0.175 ± 0.018	0.228 ± 0.083	0.168 ± 0.0088	0.199 ± 0.022	0.354 ± 0.0077	0.3937 ± 0.0035	0.258 ± 0.022
O=C1CCC(N2C(=O)c3ccccc3C2=O)C(=O)N1 (stereo not drawn) [Thalidomide]	0.248 ± 0.0061	0.283 ± 0.0041	0.269 ± 0.014	0.204 ± 0.012	0.192 ± 0.0034	0.135 ± 0.0057	0.392 ± 0.098	0.461 ± 0.035	0.189 ± 0.016	0.24 ± 0.052	0.513 ± 0.072	0.424 ± 0.0084	0.346 ± 0.0072
CCCCc1ccc2[nH]c(NC(=O)OC)nc2c1 [Parbendazole]	0.244 ± 0.01	0.307 ± 0.0063	0.277 ± 0.0036	0.213 ± 0.034	0.206 ± 0.0056	0.156 ± 0.0051	0.279 ± 0.015	0.435 ± 0.0069	0.208 ± 0.0058	0.279 ± 0.031	0.496 ± 0.038	0.4255 ± 0.003	0.374 ± 0.045
COc1cc(OC)c(C(=O)CCCN2CCCC2)c(OC)c1 [Buflomedil hydrochloride]	0.238 ± 0.0082	0.296 ± 0.0094	0.269 ± 0.0091	0.201 ± 0.04	0.189 ± 0.0075	0.146 ± 0.0076	0.274 ± 0.033	0.335 ± 0.064	0.166 ± 0.041	0.188 ± 0.01	0.642 ± 0.053	0.407 ± 0.0067	0.345 ± 0.0037
Cc1ccc(/C(=C\CN2CCCC2)c2ccccn2)cc1 [Triprolidine hydrochloride]	0.223 ± 0.0078	0.27 ± 0.014	0.257 ± 0.0035	0.213 ± 0.017	0.176 ± 0.0043	0.141 ± 0.005	0.264 ± 0.029	0.427 ± 0.05	0.165 ± 0.0066	0.214 ± 0.055	0.464 ± 0.026	0.41 ± 0.0077	0.368 ± 0.019
CC(C)(C)c1ccc(C(O)CCCN2CCC(C(O)(c3ccccc3)c3ccccc3)CC2)cc1 (stereo not drawn) [Terfenadine]	0.205 ± 0.0036	0.207 ± 0.14	0.296 ± 0.0092	0.181 ± 0.0044	0.136 ± 0.072	0.158 ± 0.0023	0.265 ± 0.054	0.421 ± 0.013	0.199 ± 0.013	0.239 ± 0.014	0.0576 ± 0.0093	0.0737 ± 0.031	0.0518 ± 0.00085
C[C@@H]1C[C@H]2[C@@H]3CCC4=CC(=O)C=C[C@]4(C)[C@@]3(Cl)[C@@H](O)C[C@]2(C)[C@@]1(OC(=O)c1ccco1)C(=O)CCl [Mometasone furoate]	0.203 ± 0.0057	0.259 ± 0.031	0.223 ± 0.011	0.161 ± 0.0059	0.0878 ± 0.0027	0.152 ± 0.013	0.198 ± 0.049	0.329 ± 0.082	0.297 ± 0.12	0.212 ± 0.06	0.498 ± 0.036	0.415 ± 0.013	0.244 ± 0.0054
CCc1c2c(nc3ccc(OC(=O)N4CCC(N5CCCCC5)CC4)cc13)-c1cc3c(c(=O)n1C2)COC(=O)[C@]3(O)CC [Irinotecan hydrochloride trihydrate]	0.234 ± 0.0062	0.32 ± 0.0061	0.2556 ± 0.0019	0.218 ± 0.015	0.18 ± 0.0024	0.156 ± 0.0056	0.321 ± 0.042	0.414 ± 0.026	0.227 ± 0.0094	0.243 ± 0.0046	0.514 ± 0.052	0.401 ± 0.0022	0.366 ± 0.018
CC(C)(Oc1ccc(CCNC(=O)c2ccc(Cl)cc2)cc1)C(=O)O [Bezafibrate]	0.249 ± 0.0031	0.296 ± 0.0036	0.237 ± 0.0024	0.208 ± 0.028	0.163 ± 0.0041	0.138 ± 0.0072	0.237 ± 0.074	0.298 ± 0.021	0.184 ± 0.012	0.216 ± 0.013	0.483 ± 0.015	0.43 ± 0.0059	0.322 ± 0.019
NCc1ccc(S(N)(=O)=O)cc1 [Mafenide hydrochloride]	0.248 ± 0.0039	0.295 ± 0.021	0.259 ± 0.0097	0.187 ± 0.015	0.177 ± 0.0036	0.14 ± 0.0058	0.358 ± 0.018	0.41 ± 0.044	0.199 ± 0.0035	0.251 ± 0.032	0.418 ± 0.046	0.418 ± 0.0068	0.373 ± 0.018
COc1ccc2[nH]cc(CCNC(C)=O)c2c1 [Melatonin]	0.246 ± 0.0061	0.29 ± 0.0068	0.27 ± 0.005	0.204 ± 0.029	0.183 ± 0.0071	0.1406 ± 0.0012	0.252 ± 0.066	0.348 ± 0.11	0.202 ± 0.026	0.23 ± 0.026	0.521 ± 0.086	0.409 ± 0.01	0.354 ± 0.013
CC=CC1=C(C(=O)O)N2C(=O)[C@@H](NC(=O)[C@H](N)c3ccc(O)cc3)[C@H]2SC1 [Cefprozil]	0.223 ± 0.0095	0.303 ± 0.0056	0.269 ± 0.016	0.184 ± 0.0039	0.194 ± 0.021	0.163 ± 0.0058	0.259 ± 0.048	0.417 ± 0.022	0.204 ± 0.0084	0.255 ± 0.039	0.543 ± 0.068	0.414 ± 0.017	0.374 ± 0.015
Cn1nnc2c(C(N)=O)ncn2c1=O [Temozolomide]	0.241 ± 0.006	0.289 ± 0.0045	0.248 ± 0.0082	0.208 ± 0.018	0.163 ± 0.0073	0.134 ± 0.0048	0.225 ± 0.0049	0.305 ± 0.022	0.194 ± 0.02	0.211 ± 0.0067	0.539 ± 0.076	0.423 ± 0.011	0.35 ± 0.01

Reference: the supplement of paper PMC9262897, “Low-cost anti-mycobacterial drug discovery using engineered E. coli” (Nature Communications, 2022)
